From PubChem BioAssay AID1578 (Sanford-Burnham Center for Chemical Genomics, 2009)
Among all 290,000 compounds or so, about 3,000 (1%) were called active. The sample holds actives, similar compounds and a random draw of the others, so the mix is not that of the screen. A number with no mark means an inactive call. No stated cut-off is given here; in the data, active means inhibition mostly above about 36% (no sharp cut-off); inactive means mostly below about 34%.

Assay: NOD1 signaling inhibitors, primary screen, cell-based, luminescence, uHTS (AID 1578);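 further: HEK-293T reporter cells stimulated with the NOD1 agonist gamma-tri-DAP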
Conditions: NOD1-driven NF-kB luciferase reporter cells, at 4 µM, stronger effect = higher value
In the case of `CC(C)c1[nH]c(=O)c(C#N)c2c1COC(C)(C)C2`, the inhibition is reported as -18.6%.
For `CC(C)N1C/C(=C/c2ccsc2)C(=O)/C(=C/c2ccsc2)C1`, the inhibition was 80.5% (active).
In the case of `CCCCN(C)C(=O)Cn1nc(-c2ccc(Cl)cc2)ccc1=O`, the inhibition is reported as -9.3%.
`COc1ccc(-c2cc(C3CCN(c4cc(Cl)nc(N)n4)CC3)[nH]n2)cc1` showed an inhibition of 25.9%.
With `O=C(CN1CCCCCCC1)N/N=C/c1ccc([N+](=O)[O-])o1` the inhibition was 8.4%.
In the case of `Nc1nc(=S)[nH]c2c1C1(CCCCC1)Cc1ccccc1-2`, the inhibition is reported as -16.2%.
With `CCCC(=O)NC(=S)Nc1cccc(Cl)c1N1CCCC1` the inhibition was -26.8%.
Work on `N#C/C(=C\C=C\c1ccccc1)C(=O)NCc1ccco1` yielded an inhibition of 19.2%.
For `COc1cccc2[nH]c3c(N4CCN(Cc5ccc6c(c5)OCO6)CC4)ncnc3c12`, the inhibition was 60.8%.
`COC(=O)[C@H](Cc1ccccc1)NC(=O)NCCc1ccc(OC)cc1` showed an inhibition of -0.3%.
Compound `CC(=O)c1cccc(Nc2ccc(-c3ccccc3F)nn2)c1` has an inhibition of -57.9%.
With `Nc1ccccc1C#CC(=O)c1ccccc1` the inhibition was 58.4% (active).
For `CCCCc1nc2sc3c(SCCN(C)C)ncnc3c2c2c1CCC2`, the inhibition was -4.1%.
In the case of `COc1ccccc1COC(=O)Nc1c(C)nn(C)c1Cl`, the inhibition is reported as 10.8%.
`COc1cccc(CN2CCN(C(=S)NCc3ccc(Cl)cc3)CC2)c1` gave an inhibition of -10.4%.
`CC1CN=C(N(C(=O)Nc2ccccc2)c2ccc(F)cc2)S1` (configuration not stated) showed an inhibition of 1.6%.
For `O=C1OCCC1Sc1nnc(-c2ccc(Br)cc2)o1` (configuration not stated), the inhibition was -16%.
Work on `CCOC(=O)N1CCN(C(=O)c2cn(C)c3ccc(S(=O)(=O)N4CCOCC4)cc3c2=O)CC1` yielded an inhibition of -11%.
For `Cc1n[nH]c(C)c1CCCCOc1ccc([N+](=O)[O-])cc1`, the inhibition was -1.4%.
With `O=C(NC1CCCC1)c1cc(COc2ccc3ncccc3c2)on1` the inhibition was 26.8%.
Compound `CN(C)S(=O)(=O)c1cccc(C(=O)Nc2ccccc2N2CCCCC2)c1` has an inhibition of -14.5%.
For `O=C(N/N=C/C=C\c1ccccc1[N+](=O)[O-])c1ccncc1`, the inhibition was -7.4%.
With `COc1ccc(-c2cc(C)no2)cc1S(=O)(=O)NCCCN1CCN(c2ccccc2)CC1` the inhibition was -7.4%.
`COc1ccc(C2c3[nH]c4ccccc4c3CCN2CCCn2cccn2)c(C)c1C` (configuration not stated) showed an inhibition of -26.9%.
For `CC(NC(=O)c1cc(COc2ccc3ncccc3c2)on1)c1ccc(F)cc1` (configuration not stated), the inhibition was 7.2%.
With `COc1cccc(CN(C)CC(=O)NCc2ccccc2Cl)c1` the inhibition was 8.1%.
In the case of `O=C(c1cc(F)ccc1F)C1CCCN(C(=O)CCN2CCCCO2)C1` (configuration not stated), the inhibition is reported as -29.2%.
`CCc1cccc(NC(=O)CCS(=O)(=O)c2ccc3c(c2)NC(=O)CO3)c1` gave an inhibition of -12.9%.
In the case of `Oc1ccc(/C=C/c2ccc3ccccc3n2)cc1`, the inhibition is reported as 50.2% (active).
With `CN(CCCN1CCOCC1)C(=O)c1cc(COc2cccc(C(F)(F)F)c2)on1` the inhibition was -8.6%.
In the case of `Clc1ccc(CN2CCC(Cc3ccccc3)CC2)cc1`, the inhibition is reported as -18.7%.
In the case of `CC(=O)c1ccccc1C(=O)NCc1cccnc1`, the inhibition is reported as -9.2%.
For `CC(C(=O)NCc1ccccc1)N1C(=O)C2CC=C(Cl)CC2C1=O` (configuration not stated), the inhibition was 13.9%.
`Cc1cccc(NC(=O)Nc2cccc(C#N)c2)n1` gave an inhibition of -17.2%.
With `O=C(CSc1nnc(CNC(=O)c2ccc(F)cc2)o1)NCCc1ccccc1` the inhibition was -16%.
`O=C(O)c1cc(N/N=C/c2ccc3c(c2)OCO3)ccc1Cl` gave an inhibition of -59.6%.
Work on `O=C(Nc1ccccn1)N1CCOCC1` yielded an inhibition of -28.5%.
With `CN1c2ccc(C=O)c3c(C=O)ccc(c23)N(C)C1(C)C` the inhibition was 72% (active).
In the case of `O=C1C(Cl)=C(Nc2ccc3cn[nH]c3c2)C(=O)c2ccccc21`, the inhibition is reported as 61.1% (active).
Compound `CCCCCCCCSc1nnc(/N=C/N(C)C)s1` has an inhibition of -11.4%.
Work on `O=C(Nc1nc(-c2ccccn2)cs1)c1ccc(Br)s1` yielded an inhibition of 32.1%.
For `Cc1cc(-c2ccc(/C=N/n3cnnc3)o2)ccc1Cl`, the inhibition was 67.4% (active).
For `COc1ccc(NC(=O)c2ccc(C(=O)c3ccccc3)o2)cc1`, the inhibition was -21.8%.
`Cc1c(CN(C)Cc2cn(C)nc2-c2ccccc2F)[nH]c2ccccc12` showed an inhibition of -13.2%.
Work on `N#C/C(=C(/O)c1cccc(F)c1)c1nc2ccccc2s1` yielded an inhibition of 3.7%.
`COc1cccc(NC(=S)N2C3CCCC2CC(NC(=O)C2CC2)C3)c1` (configuration not stated) gave an inhibition of -11.4%.
For `Cc1ccc2c(c1)c(=O)c1c3n2CCN(C(=O)CCl)C3CC1` (configuration not stated), the inhibition was 105% (active).
`CC(=O)Nc1nnc(/C=C/c2cccc([N+](=O)[O-])c2)s1` showed an inhibition of 46%.
Compound `O=C(O)c1cccc(Nc2nc3ccccc3nc2NS(=O)(=O)c2cccs2)c1` has an inhibition of -74.2%.
`COC(=O)c1ccc(NC(=O)CCN2C(=O)CSC2=O)cc1` gave an inhibition of -44.1%.
`COc1ccc(Oc2ccc(/C=N/NC(=O)c3cccnc3)cc2[N+](=O)[O-])cc1` showed an inhibition of -17.7%.
`COc1ccc(CNC(=O)C2CCCN(S(=O)(=O)c3ccc(Br)s3)C2)cc1` (configuration not stated) showed an inhibition of -13.3%.
Compound `COC(=O)Cc1[nH]n(-c2nc3ccccc3s2)c(=O)c1C(C)=O` has an inhibition of -16.2%.
With `O=C(Nc1ccc(OC(F)F)c(Cl)c1)Nc1ccc2c(c1)OCO2` the inhibition was -34.5%.
`COCCn1c(C)cc(C2=NNC(=NC(C)(C)C)SC2)c1C` showed an inhibition of -27.4%.
Compound `COCCn1c(=NC(=O)/C=C/c2ccccc2)sc2cc(NC(C)=O)ccc21` has an inhibition of -16.2%.
For `Cc1nn(-c2ccccc2)c(C)c1NC(=O)COc1ccc(C#N)cc1`, the inhibition was -20.8%.
With `N#Cc1cc(-c2ccccc2)oc1/N=C/c1ccccc1O` the inhibition was 49.6% (active).
In the case of `Nc1ncnc(N(c2ccccc2)C2CCCCC2)c1[N+](=O)[O-]`, the inhibition is reported as 44.6%.
For `Cc1nn(-c2nc3ccccc3[nH]2)c(N)c1-c1ccccc1`, the inhibition was -44.1%.
`CCN(CC)NC(=O)Nc1ccccc1` showed an inhibition of 1.7%.
`Cc1ccccc1Cn1cc(C)c(=O)[nH]c1=O` showed an inhibition of -20.8%.
